Measured values taken from PubChem BioAssay AID588651 (The Scripps Research Institute Molecular Screening Center, 2011).
Unmarked numbers belong to inactive results. Calls of active or inactive are those of the source. No stated cut-off is given here; in the data, active means inhibition above about 65%; inactive means the rest.

Each compound was assayed on Fam108b (assay: Fam108b inhibitors and proteome off-target selectivity – biochemical, gel-based ABPP, recombinant soluble Fam108b, HTS hits, complex proteome, late-stage follow-up (AID 588651;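 further: Fam108b spiked into mouse brain membrane proteome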)). Details: FP-rhodamine labeling in proteome, at 20 µM, stronger effect = higher value.

Going from `O=c1ccc2cc3c([nH]c4ccc(Br)cc43)oc-2c1O` to `N=c1oc2cc(O)ccc2cc1C(=O)Nc1ccc(Br)cc1`, the inhibition falls from 10% to 0%.

Going from `CN(c1ccccc1)S(=O)(=O)c1ccc(NC(=O)c2ccc(-c3ccccc3)cc2)cc1` to `CC1CCN(S(=O)(=O)c2ccc(C(=O)Nc3ccccc3-c3nc4ccccc4[nH]3)cc2)CC1`, the inhibition falls from 40% to 0%.

Compared with `Cc1ccnc(N=Cc2nc(-c3ccccc3Br)oc2O)c1`, `Brc1csc(C=NNc2nc3ccccc3s2)c1` is lower in inhibition: 7% for the first, 0% for the second.

Going from `CCN(CC)S(=O)(=O)c1cc(NC(=O)COC(=O)c2sc3ccccc3c2Cl)ccc1C` to `CCOC(=O)c1sc(NC(=O)Nc2ccc(Cl)cc2)cc1C`, the inhibition falls from 10% to 0%.

First: COc1ccc(S(=O)(=O)/N=C2\C=C(Nc3ccc(O)cc3)C(=O)c3ccccc32)cc1
Second: Cc1ccc(S(=O)(=O)Nc2ccccc2C(=O)Nc2nc(-c3ccc(F)cc3)cs2)cc1
The inhibition of the first is lower: 25% for the first, 40% for the second.

`Oc1c(Cl)cc(Cl)c(Cl)c1Cc1c(O)c(Cl)cc(Cl)c1Cl` and `CCc1cc(C(Cc2ccc3ccccc3n2)=NO)c(O)cc1O` are the same in inhibition: 0% for the first, 0% for the second.

First: Cc1[nH]c2c(C)cccc2c1CCNC(=O)c1ccc2c(c1[N+](=O)[O-])C(=O)c1ccccc1C2=O
Second: O=C(Nc1ccc(-c2csc(Nc3ccccc3)n2)cc1)c1cc([N+](=O)[O-])cc(C(F)(F)F)c1
The inhibition of the first is lower: 40% for the first, 60% for the second.

In the case of `O=c1oc(-c2ccccc2Cl)nc2ccsc12`, the inhibition is reported as 95% (active).
